Results reported in PubChem BioAssay (NCATS).
Values joined by “and” are separate entries in the source; they are usually repeats but may differ in a detail not shown here. Equal values may be shown once. Inconclusive results are not listed. Active and inactive are the calls of the source. The call rests on the fitted dose curve; in most records, active means well fitted inhibition curve with a large enough effect; inconclusive means small, poorly fitted or top-dose-only effect; inactive means flat fitted curve, though single readings scatter.

Columns and labels:
Assay in all cases: qHTS profiling for inhibitors of Plasmodium falciparum proliferation (AID 504749); further: nearly all actives have a fitted effect of over 60% in size
Details in all cases: P. falciparum in erythrocytes, SYBR Green DNA, 72 h; series mostly up to 28.7 µM
DIV17 = system: DIV17
Summary of the method: (§1)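 P. falciparum-infected erythrocytes (0.3% parasitemia, 2.5% hematocrit final) were exposed to compounds for 72 h at 37 C in 5% CO2, then lysed with SYBR Green buffer overnight at room temperature; parasite DNA fluorescence was normalized to artemisinin and DMSO controls.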

DIV30 = system: DIV30
Summary of the method: as §1

Dd2 = system: Dd2
Summary of the method: as §1

ECU = system: ECU
Summary of the method: as §1

FAB9 = system: FAB9
Summary of the method: as §1

GB4 = system: GB4
Summary of the method: as §1

HB3 = system: HB3
Summary of the method: as §1

ICS = system: ICS
Summary of the method: as §1

JCK = system: JCK
Summary of the method: as §1

N140 = system: N140
Summary of the method: as §1

Measured: Potency
Potency means the concentration at half of the fitted maximal effect.

Nc1ccc(C(=O)O)c(O)c1
inactive: all assays above

CC(=O)[C@]1(O)Cc2c(O)c3c(c(O)c2[C@@H](O[C@H]2C[C@H](N)[C@H](O)[C@H](C)O2)C1)C(=O)c1c(O)cccc1C3=O
active: DIV17 4.78 µM | Dd2 3.16 µM | GB4 4.78 µM | HB3 7.94 µM | ICS 2 µM | JCK 11.2 µM | N140 10 µM

Oc1c(Br)cc(Br)c2cccnc12
not listed: ICS
inactive: all other assays above

O=C(OCc1ccccc1)c1ccccc1
not listed: DIV17
inactive: all other assays above

Cc1nc2ccccc2n1Cc1ccc(Cl)cc1
inactive: DIV17 | DIV30 | Dd2 | FAB9 | JCK

C=C(Nc1ccc(OCC)cc1)Nc1ccc(OCC)cc1
not listed: GB4
inactive: all other assays above

O=C(O)[C@H](O)[C@@H](O)[C@H](O)[C@H](O)CO
inactive: all assays above

Cc1cc(O)c2ccccc2c1O
inactive: DIV30 | ECU | FAB9 | HB3 | JCK | N140

CCCCC[C@H](O)/C=C/[C@@H]1[C@@H](C/C=C\CCCC(=O)O)[C@@H](O)C[C@H]1O
inactive: all assays above

CN1[C@@H](CC(=O)c2ccccc2)CCC[C@H]1C[C@H](O)c1ccccc1
active: DIV17 10.7 µM | Dd2 10 µM | GB4 10.7 µM | ICS 11.2 µM | N140 17.8 µM
inactive: FAB9 | HB3

CCCCCC[C@@H](O)C/C=C\CCCCCCCC(=O)O
inactive: all assays above

COc1ccc(-c2cc(=S)ss2)cc1
active: ECU 12.6 µM | ICS 7.94 µM
not listed: DIV30
inactive: all other assays above

O=C(O)c1ccccc1Nc1cccc(C(F)(F)F)c1
inactive: all assays above

CCCCCCCCCCCCCCCC(=O)OC(C)C
not listed: FAB9
inactive: all other assays above

NC(=O)C(c1ccccc1)(c1ccccc1)[C@@H]1CCN(CCc2ccc3c(c2)CCO3)C1
active: DIV17 10.7 µM | Dd2 5.01 µM | ICS 7.08 µM
inactive: FAB9 | HB3 | JCK

O=C1CN(/N=C/c2ccc(-c3ccc([N+](=O)[O-])cc3)o2)C(=O)N1
not listed: DIV17 | GB4
inactive: all other assays above

COc1cc(/C=C/C(=O)CC(=O)/C=C/c2ccc(O)c(OC)c2)ccc1O
active: DIV17 13.5 µM | DIV30 13.5 µM | Dd2 12.6 µM | ECU 1 µM | GB4 12 µM
inactive: FAB9 | JCK

COc1cc(/C=C/C(=O)N2CCN(CC(=O)N3CCCC3)CC2)cc(OC)c1OC
inactive: Dd2 | FAB9 | GB4 | HB3 | JCK
active: ICS 11.2 µM

O=C(CCN1CCN(CCO)CC1)N1c2ccccc2Sc2ccc(C(F)(F)F)cc21
active: DIV17 9.53 µM | Dd2 11.2 µM | ICS 11.2 µM | N140 12.6 µM
inactive: FAB9 | JCK

CCCSc1ccc2nc(NC(=O)OC)[nH]c2c1
not listed: DIV30
inactive: all other assays above

COc1ccc(/C=C/C(=O)Nc2ccccc2C(=O)O)cc1OC
not listed: DIV30 | GB4
inactive: all other assays above

Clc1ccccc1-c1nc(-c2ccncc2)no1
active: DIV17 15.1 µM
not listed: ECU | ICS | N140
inactive: all other assays above

CCCCCCCCCCCC(=O)[O][Sn]([CH2]CCC)([CH2]CCC)[O]C(=O)CCCCCCCCCCC
not listed: ICS
inactive: all other assays above

CCCC(=O)OC[C@@H](OC(=O)CCC)[C@@H](OC(=O)CCC)[C@H](Cn1c2nc(=O)[nH]c(=O)c-2nc2cc(C)c(C)cc21)OC(=O)CCC
inactive: DIV30 | JCK
active: Dd2 11.2 µM

CN1[C@@H]2CC[C@H]1CC(OC(c1ccccc1)c1ccccc1)C2 (stereo partly drawn)
inactive: FAB9 | HB3
active: DIV17 5.36 µM and 4.26 µM | Dd2 6.31 µM | GB4 8.49 µM | ICS 10 µM and 11.2 µM | JCK 11.2 µM

CN(C)c1ccc(C(=C2C=CC(=[N+](C)C)C=C2)c2ccccc2)cc1
active: DIV17 6.01 µM | Dd2 11.2 µM | GB4 4.26 µM | HB3 11.2 µM | ICS 2.24 µM
inactive: FAB9 | JCK
